This note sets out measurements from PubChem BioAssay (Tox21).

A number with no mark means an inactive call. Results filed as inconclusive are left out. Active and inactive are the calls of the source. Unless noted, calls come from the whole dose curve; as a rule, active = well fitted curve in the direction sought with a large enough effect in the repeat runs; inconclusive = weak or mixed curves; inactive = no such curve, though single readings can be large; an effect the other way counts as inactive or inconclusive.

The nature of test [1]: qHTS RealTime-Glo MT Cell Viability Assay in HEK293 cells - 0 hour (AID 1224880). Note: top concentration of the series differs between compounds; nearly all actives have a fitted effect of over 45% in size. Put shortly: (§1)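 HEK293 + NanoLuc + prosubstrate, 600 cells/well; 5 h, 37 C/5% CO2; compound 23 nL in DMSO by pintool; 37 C; luminescence read at 0, 8, 16, 24, 32 and 40 h time points.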
Test [2] in a line: A CellTox Green Cytotoxicity Assay to monitor cytotoxicity in HEK293 cells - 32 hour (AID 1224881). Note: nearly all actives have a fitted effect of over 40% in size. Put shortly:
(§2)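 Tox21 screen in HEK293: membrane-impermeant cyanine dye fluoresces on binding dead-cell DNA; compound pinned 5 h post-seeding, plates held at 37 C, signal read repeatedly through 40 h.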

Test [3] is described as follows: A CellTox Green Cytotoxicity Assay to monitor cytotoxicity in HepG2 cells - 32 hour (AID 1224883). Note: nearly all actives have a fitted effect of over 50% in size. Put shortly:
(§3)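 Measurements at 0, 8, 16, 24, 32 and 40 h of treatment captured CellTox Green fluorescence in HepG2 cells that had been co-plated with reagent and preincubated 5 h at 37 C/5% CO2.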

Test [4] in a line: A CellTox Green Cytotoxicity Assay to monitor cytotoxicity in HEK293 cells - 8 hour (AID 1224884). Note: nearly all actives have a fitted effect of over 35% in size. Put shortly: as §2
Test [5] in a line: qHTS RealTime-Glo MT Cell Viability Assay in HepG2 cells - 16 hour (AID 1224885). Note: nearly all actives have a fitted effect of over 50% in size. Put shortly:
(§4)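 Compound treatment began 5 h after plating HepG2 cells (600/well) with NanoLuc luciferase and prosubstrate. Plates stayed at 37 C for 40 h; luminescence was captured at six time points, 0 h through 40 h.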

Test [6] can be described thus: qHTS RealTime-Glo MT Cell Viability Assay in HEK293 cells - 24 hour (AID 1224886). Note: nearly all actives have a fitted effect of over 50% in size. Note: potency is the fitted concentration of half-maximal effect. The gist of the method:
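Quantitative high-throughput screen of the Tox21 10K library in HEK293: cells and RealTime-Glo reagents plated together, compound added at 5 h, luminescence monitored through 40 h at 37 C.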

Test [7] is described as follows: qHTS RealTime-Glo MT Cell Viability Assay in HEK293 cells - 8 hour (AID 1224887). Note: nearly all actives have a fitted effect of over 50% in size. Note: potency is the fitted concentration of half-maximal effect. The gist of the method:
as §1

A short description of test [8]: A CellTox Green Cytotoxicity Assay to monitor cytotoxicity in HEK293 cells - 16 hour (AID 1224888). Note: nearly all actives have a fitted effect of over 35% in size. Put shortly: as §2
A short description of test [9]: qHTS RealTime-Glo MT Cell Viability Assay in HepG2 cells - 0 hour (AID 1224889). Note: nearly all actives have a fitted effect of over 50% in size. Put shortly:
as §4

A short description of test [10]: A CellTox Green Cytotoxicity Assay to monitor cytotoxicity in HepG2 cells - 8 hour (AID 1224890). Note: nearly all actives have a fitted effect of over 45% in size. Put shortly:
as §3

A short description of test [11]: qHTS assay to identify small molecule antagonists of the estrogen receptor alpha (ER-alpha) signaling pathway using the BG1 cell line in the presence of 0.1 nM 17-beta-estradiol - cell viability counter screen (AID 1259241). Note: nearly all actives have a fitted effect of over 40% in size. The gist of the method:
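Cells were plated and left 24 hr, compounds in DMSO were pinned in, 17beta-estradiol was added to 0.1 nM final, and after 22 hr CellTiter-Fluor reagent was added for 30 min before fluorescence was read.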

Test [12] has as its target Androgen receptor (Homo sapiens) (UniProt P10275). The test is described as follows: qHTS assay to identify small molecule antagonists of the androgen receptor (AR) signaling pathway using the MDA cell line in the presence of 0.5 nM R1881 (AID 1259243). Note: nearly all actives have a fitted effect of over 50% in size. Put shortly: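 With R1881 held at 0.5 nM (final), compound effects on MMTV-luciferase expression in MDA-kb2 cells were scored by luminescence after a 16 hr, 37C incubation.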

Test [13] is described as follows: qHTS assay to identify small molecule HDAC inhibitors (AID 1259364). Note: potency is the fitted concentration of half-maximal effect.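 Note: wild-type HCT-116 cells with endogenous class I/II HDAC activity; nearly all actives have a fitted effect of over 45% in size.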 The gist of the method: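 Screening used wild-type human colon HCT-116 cells incubated overnight, dosed with compounds for 2 hours, and assayed with a homogeneous luminogenic HDAC I/II reagent for 30 minutes at room temperature.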
Test [14] in a line: qHTS assay to identify small molecule HDAC inhibitors - cell viability counter screen (AID 1259365). Put shortly:
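Counter screen in wild-type HCT-116 cells: compounds dissolved in DMSO are pin-transferred onto overnight-plated cells and left 2hr at 37C. ATP-based CellTiter-Glo luminescence then measures viable cells.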

Test [15] is described as follows: qHTS assay to identify small molecule agonists of the sonic hedgehog signaling (Shh) pathway - cell viability counter screen (AID 1259366). Note: nearly all actives have a fitted effect of over 50% in size. Put shortly: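 Cells are plated at 2,000 per well and left 4hr at 37C, 5% CO2 before compound addition. After 23hr of treatment, CellTiter-Fluor reagent is added for 1hr at 37C and fluorescence is measured.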
A short description of test [16]: qHTS assay to identify small molecule antagonists of the sonic hedgehog signaling (Shh) pathway - cell viability counter screen (AID 1259367). Note: nearly all actives have a fitted effect of over 55% in size. Put shortly: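 Viability was read by CellTiter-Fluor fluorescence in the same wells, reagent added 23 hr into compound treatment and incubated 1 hr at 37C. The 3T3 Gli1-Luc reporter cells (2,000/well) received conditioned medium after compound and ran 24 hr.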

The nature of test [17]: qHTS assay to identify small molecule antagonists of the androgen receptor (AR) signaling pathway using the MDA cell line in the presence of 0.5 nM R1881 - cell viability counter screen (AID 1259242). Note: nearly all actives have a fitted effect of over 45% in size. The gist of the method:
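Concentration-response screen of compounds for toxicity in MDA-kb2 reporter cells: 16 hr at 37C with 0.5 nM R1881, endpoint live-cell protease fluorescence measured in the reporter wells.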

Test [18] concerns the target Estrogen receptor (Homo sapiens) (UniProt P03372). Description: qHTS assay to identify small molecule antagonists of the estrogen receptor alpha (ER-alpha) signaling pathway using the BG1 cell line in the presence of 0.1 nM 17-beta-estradiol (AID 1259244). Note: nearly all actives have a fitted effect of over 50% in size. The gist of the method:
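Compounds were tested against 0.1 nM (final) 17beta-estradiol in VM7Luc4E2 cells, which express full-length ER-alpha and an ERE-luciferase reporter; luminescence was recorded following 22 h exposure.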

Test [19] in a line: A CellTox Green Cytotoxicity Assay to monitor cytotoxicity in HepG2 cells - 0 hour (AID 1224882). Note: nearly all actives have a fitted effect of over 35% in size. Put shortly: as §3
The nature of test [20]: qHTS assay to identify small molecule phospholipidosis (PLD) inducers (AID 1259344; active = well fitted curve in the direction sought with a large enough effect; an effect the other way counts as inactive or inconclusive). The gist of the method:
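Phospholipid accumulation was scored by imaging: fixed, Hoechst-counterstained HepG2 cells stained with LipidTOX Red after 24 h compound exposure at 37 C. Read-outs were pit count and pit intensity per well or per cell, with amiodarone and DMSO controls.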

Chain of Estrogen receptor (Homo sapiens) (P03372 whole entry, looked up): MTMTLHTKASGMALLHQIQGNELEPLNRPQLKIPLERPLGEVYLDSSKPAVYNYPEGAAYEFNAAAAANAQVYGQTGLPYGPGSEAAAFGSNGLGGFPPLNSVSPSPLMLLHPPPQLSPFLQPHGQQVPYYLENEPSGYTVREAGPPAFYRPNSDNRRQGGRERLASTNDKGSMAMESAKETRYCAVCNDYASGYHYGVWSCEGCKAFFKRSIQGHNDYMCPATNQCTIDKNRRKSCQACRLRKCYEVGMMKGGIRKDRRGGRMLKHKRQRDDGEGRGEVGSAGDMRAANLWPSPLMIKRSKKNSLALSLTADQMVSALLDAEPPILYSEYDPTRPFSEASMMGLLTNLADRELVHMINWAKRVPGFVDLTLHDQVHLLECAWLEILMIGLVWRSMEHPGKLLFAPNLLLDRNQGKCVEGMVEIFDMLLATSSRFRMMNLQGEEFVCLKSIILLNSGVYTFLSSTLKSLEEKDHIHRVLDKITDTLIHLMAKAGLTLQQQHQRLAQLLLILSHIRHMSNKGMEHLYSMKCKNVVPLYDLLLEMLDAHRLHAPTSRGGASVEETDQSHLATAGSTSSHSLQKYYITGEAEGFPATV
Chain of Androgen receptor (Homo sapiens) (P10275 whole entry, looked up): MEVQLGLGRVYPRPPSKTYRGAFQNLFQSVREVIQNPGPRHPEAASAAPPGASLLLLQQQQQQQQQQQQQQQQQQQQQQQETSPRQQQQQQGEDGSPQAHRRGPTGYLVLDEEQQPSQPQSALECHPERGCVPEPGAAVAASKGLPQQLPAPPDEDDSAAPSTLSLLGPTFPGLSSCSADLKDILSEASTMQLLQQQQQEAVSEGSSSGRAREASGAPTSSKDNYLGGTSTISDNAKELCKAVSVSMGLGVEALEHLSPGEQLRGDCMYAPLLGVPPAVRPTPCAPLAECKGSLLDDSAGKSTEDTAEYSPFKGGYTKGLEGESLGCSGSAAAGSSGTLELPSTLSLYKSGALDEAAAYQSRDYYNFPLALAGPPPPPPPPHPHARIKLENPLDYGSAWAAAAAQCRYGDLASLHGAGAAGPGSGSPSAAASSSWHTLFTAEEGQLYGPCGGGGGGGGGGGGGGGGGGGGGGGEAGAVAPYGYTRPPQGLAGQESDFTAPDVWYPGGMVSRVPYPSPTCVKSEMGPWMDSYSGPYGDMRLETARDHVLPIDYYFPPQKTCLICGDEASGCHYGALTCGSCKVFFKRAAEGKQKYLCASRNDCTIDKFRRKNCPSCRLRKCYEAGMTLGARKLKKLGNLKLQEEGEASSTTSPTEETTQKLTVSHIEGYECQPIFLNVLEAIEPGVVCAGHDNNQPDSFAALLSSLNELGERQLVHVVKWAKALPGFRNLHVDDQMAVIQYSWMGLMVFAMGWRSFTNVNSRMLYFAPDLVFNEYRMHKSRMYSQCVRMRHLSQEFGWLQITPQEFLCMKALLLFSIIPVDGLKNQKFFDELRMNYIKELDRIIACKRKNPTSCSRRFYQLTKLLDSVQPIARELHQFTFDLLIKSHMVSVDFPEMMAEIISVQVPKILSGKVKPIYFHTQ

Turning to `C=CCCCCCCCCCCCC`, the Potency entry in test [1], in test [2], in [3], in test [4], in [6] and in [7] was “inactive” in each case. The Potency entry in [9], in [11], in test [12], in test [13], in test [15] and in test [16] was “inactive” throughout. Further, the outcome in [5], in [8], in test [10] and in test [14] was inactive.

Regarding `Nc1cccc(O)c1`, the Potency entry in test [1], in test [2], in test [4], in [6], in test [7] and in [9] was “inactive” throughout. Besides, the Potency result in [11], in [18], in [13], in test [15] and in test [16] was “inactive” throughout. Besides, the outcome in [5], in [8], in test [10], in test [17] and in [14] was inactive.

With `CCCC/C=C/C=C\C=O`, the Potency entry in [2], in [3], in test [4], in test [6], in [7] and in test [9] was “inactive” each time. In addition, the Potency result in test [11], in test [12], in test [18], in test [13] and in [15] was “inactive” throughout. Moreover, the compound was called inactive in test [19], in test [5], in test [8], in test [10], in test [17] and in test [14].

Turning to `O=C(NCC(O)CO)c1c(I)c(C(=O)NCC(O)CO)c(I)c(N(CCO)C(=O)CO)c1I` (configuration not stated), the Potency entry in test [1], in test [2], in [3], in [4], in test [6] and in test [7] was “inactive” in each case. The Potency result in [9], in test [11], in test [13], in test [15] and in test [16] was “inactive” throughout. Besides, the result in test [5], in test [8], in [10], in test [17], in [20] and in test [14] was inactive.

On to `CCC(C)(CCC(C)C)C(=O)O` (configuration not stated), for which the Potency entry in [1], in test [2], in test [4], in test [6], in test [7] and in test [9] was “inactive” throughout. In addition, the Potency entry in test [11], in test [13], in [15] and in test [16] was “inactive” throughout. In addition, the outcome in test [5], in test [8], in test [10] and in [14] was inactive.

As to `C[Si](C)(C)C`, the Potency entry in [1], in test [2], in [3], in test [4], in test [6] and in test [7] was “inactive” in each case. For the same compound, the Potency result in test [9], in test [11], in [13] and in [15] was “inactive” in each case. The compound was called inactive in test [5], in test [8], in test [10], in test [17] and in test [14].

For `O=C(O)Cc1ccc(Cl)cc1Cl`, the Potency result in test [1], in [2], in [4], in test [6], in test [7] and in test [11] was “inactive” in each case. Besides, the Potency entry in test [12], in test [18], in [13], in [15] and in test [16] was “inactive” throughout. For the same compound, the call in [5], in test [8], in [17] and in [14] was inactive.

With `CC(C)(C)NC(N)=O`, the Potency entry in test [2], in test [3], in [4], in test [6], in [7] and in test [9] was “inactive” in each case. The Potency entry in test [11], in test [12], in test [18], in test [13] and in test [15] was “inactive” in each case. The compound was classed as inactive in test [19], in [5], in test [8], in [10], in [17] and in [14].

In the case of `COc1cc(N)ccc1C`, the Potency entry in test [1], in test [2], in test [3], in test [4], in test [6] and in [7] was “inactive” each time. The Potency result in test [9], in test [11], in test [13], in test [15] and in test [16] was “inactive” in each case. Further, the outcome in test [5], in test [8], in [10], in [17] and in [14] was inactive.

Turning to `CCOC(=O)c1ncn2c1CN(C)C(=O)c1cc(F)ccc1-2`, the Potency entry in test [1], in [2], in test [3], in [4], in test [6] and in [7] was “inactive” each time. Besides, the Potency result in test [9], in test [11], in test [12], in test [18], in [13] and in [15] was “inactive” throughout. Besides, the Potency entry in test [16] is “inactive”. Further, the outcome in [5], in [8], in [10], in test [20] and in test [14] was inactive.

Take `CC(=O)NCCCCCC(=O)O`: the Potency result in test [1], in test [2], in test [4], in [6], in test [7] and in [9] was “inactive” each time. For the same compound, the Potency entry in test [11], in test [18], in [13], in [15] and in test [16] was “inactive” each time. Besides, the call in test [5], in test [8], in test [10], in test [20] and in [14] was inactive.

For `CC(=O)c1ccc2c(c1)Cc1ccccc1-2`, the Potency result in test [1], in test [2], in [3], in test [4], in test [6] and in [7] was “inactive” each time. The Potency entry in test [9], in [11], in test [18], in test [15] and in test [16] was “inactive” throughout. Further, the result in test [5], in test [8], in test [10], in test [17] and in test [14] was inactive. Also, in test [13], the Potency is 27.3 µM (active).

For the compound `CC(N)C(=O)OC(C)(C)Cc1ccc(Cl)cc1` (configuration not stated), the Potency result in test [1], in test [2], in test [3], in test [6], in test [7] and in test [9] was “inactive” throughout. In addition, the Potency result in test [11], in test [18], in test [13], in test [15] and in test [16] was “inactive” in each case. In addition, the call in test [5], in test [8], in test [10] and in [14] was inactive.

Turning to `CCOc1cc([N+](=O)[O-])c(OCC)cc1N1CCOCC1`, the Potency result in test [1], in test [2], in test [3], in [4], in [9] and in test [18] was “inactive” each time. The Potency entry in test [13], in [15] and in test [16] was “inactive” each time. Further, the compound was called inactive in test [5], in test [8], in test [10], in test [17] and in test [14]. Besides, the Potency in test [6] and in test [7] was 15.5 µM (active) each time.

As for `CCCCCCCCC1CCC(=O)O1` (configuration not stated), the Potency entry in [1], in test [2], in [3], in test [4], in test [6] and in [7] was “inactive” each time. For the same compound, the Potency entry in test [9], in [11], in test [18], in [13], in test [15] and in test [16] was “inactive” throughout. The result in [5], in test [8], in [10], in [17] and in test [14] was inactive.
